A number with no mark means an inactive call. Inconclusive results are not listed. Calls of active or inactive are those of the source. Unless noted, calls follow the shape of the dose curve; as a rule, active = well fitted curve in the direction sought with a large enough effect in the repeat runs; inconclusive = weak or mixed curves; inactive = no such curve, though single readings can be large; an effect the other way counts as inactive or inconclusive.

Experiment [1] can be described thus: qHTS assay for small molecules that induce genotoxicity in human embryonic kidney cells expressing luciferase-tagged ATAD5 (AID 651632). Also: nearly all actives have a fitted effect of over 15% in size. The procedure, abridged: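 ATAD5-luc HEK293T, 2,000 cells/well; cpd or DMSO pin-transferred; 16 hr, 37C/5% CO2; Amplite 30 min RT; luminescence.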
A general note: In qHTS, concentration-response curves come from the screen itself.

A short description of experiment [2]: qHTS assay for small molecule agonists of the p53 signaling pathway - cell viability (AID 651633; calls by dose curve;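 also: p53RE-bla HCT reporter cells with a stable beta-lactamase p53 reporter; series mostly up to about 83 µM; nearly all actives have a fitted effect of over 30% in size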). The procedure, abridged: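 Viability counter-read: CellTiter-Glo luminescence (30 min, room temperature) in the same p53RE-bla plates. These plates had been exposed to compounds for 16 h at 37 C.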
Experiment [3] in a line: qHTS assay for small molecules that induce genotoxicity in human embryonic kidney cells expressing luciferase-tagged ATAD5 - cell viability (AID 651634; calls by dose curve; also: nearly all actives have a fitted effect of over 25% in size). The procedure, abridged: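 Fluorescence from CellTiter-Fluor, reporting protease activity within live cells, served as the viability read-out. HEK293T cells carrying luciferase-tagged ATAD5 had been treated with compound for 15.5 hr at 37C.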

Experiment [4] can be described thus: qHTS assay to test for compound auto fluorescence at 590 nm (red) in HepG2 cells (AID 720674). In short, it runs like this:
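We screened compounds on adherent HepG2 cells, incubating them for an hour at 37 C in 5% CO2 before reading emission at 590 nm under 540 nm excitation; values reflect equivalence to Rose Bengal sodium fluorescence.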

A short description of experiment [5]: qHTS assay to test for compound auto fluorescence at 535 nm (green) in HepG2 cells (AID 720675).
A short description of experiment [6]: qHTS assay to test for compound auto fluorescence at 590 nm (red) in HEK293 cells (AID 720679). The procedure, abridged:
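Red autofluorescence, HEK293 cells: 2,000 cells/well; attach 4-5 hr 37C; add 23 nL cpd or DMSO; incubate o/n 37C 5% CO2; read Ex540/Em590; Rose Bengal sodium reference.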

The nature of experiment [7]: qHTS assay to test for compound auto fluorescence at 535 nm (green) in HEK293 cells (AID 720680).
The nature of experiment [8]: qHTS assay to test for compound auto fluorescence at 460 nm (blue) in HEK293 cell free culture (AID 720681). Also: potency is read from the fitted curve at half-maximal effect. The procedure, abridged:
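Blue fluorescence (Ex 405/Em 460 nm, triamterene-equivalent) was read immediately after pin transfer of compound or DMSO into medium (DMEM, 10% FBS) without cells.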

Experiment [9] in a line: qHTS assay to test for compound auto fluorescence at 535 nm (green) in HEK293 cell free culture (AID 720682). In short, it runs like this: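 Intrinsic compound fluorescence is measured in culture medium containing 10% FBS, with excitation at 485 nm and detection at 535 nm, referenced to fluorescein.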
Experiment [10] in a line: qHTS assay to test for compound auto fluorescence at 590 nm (red) in HEK293 cell free culture (AID 720683). In short, it runs like this: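 Red-channel autofluorescence of compounds in culture medium (DMEM, 10% FBS), no cells, measured at 540/590 nm. Rose Bengal sodium is the reference fluorophore for equivalence.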
Experiment [11] in a line: qHTS assay to test for compound auto fluorescence at 590 nm (red) in HepG2 cell free culture (AID 720684). The procedure, abridged: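 Plate contents were MEM with 10% FBS plus test compound or DMSO, no cells. Fluorescence was recorded with 540 nm excitation and 590 nm emission.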
A short description of experiment [12]: qHTS assay to test for compound auto fluorescence at 535 nm (green) in HepG2 cell free culture (AID 720686).
Experiment [13] in a line: qHTS assay to test for compound auto fluorescence at 460 nm (blue) in HepG2 cells (AID 720687). Also: potency is read from the fitted curve at half-maximal effect. In short, it runs like this: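 Blue-channel autofluorescence (Ex/Em 405/460 nm, triamterene-equivalent) was measured after 1 hr compound exposure at 37 C, 5% CO2. Cells were HepG2, plated overnight at 37 C in MEM plus 10% FBS.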
The target of experiment [14] is Glucocorticoid receptor (Homo sapiens) (UniProt P04150). Kind of experiment: qHTS assay to identify small molecule agonists of the glucocorticoid receptor (GR) signaling pathway (AID 720691; active = well fitted activation curve with a large enough effect in the signal ratio in the repeat runs, not every such curve was filed as active; the % refers to the signal ratio). In short, it runs like this:
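Fluorescence intensity from LiveBLAzer B/G FRET substrate (2 h, room temperature) reports beta-lactamase expression driven by the glucocorticoid response element in GR-bla HeLa cells after 18 h compound exposure at 37 C.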

For experiment [15] the target is unchanged. Kind of experiment: qHTS assay to identify small molecule antagonists of the glucocorticoid receptor (GR) signaling pathway (AID 720692; active = well fitted inhibition curve with a large enough effect in the signal ratio in the repeat runs, not every such curve was filed as active; the % refers to the signal ratio). The procedure, abridged: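 HeLa GR-bla cells; cmpd + dex 5 nM final, 18 h 37 C; LiveBLAzer B/G FRET substrate 2 h RT; fluorescence intensity read. Antagonist mode, qHTS.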
Experiment [16] in a line: qHTS assay for small molecule disruptors of the mitochondrial membrane potential - cell viability (AID 720634; calls by dose curve;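 also: human HepG2 liver cancer cells; series mostly up to about 83 µM; nearly all actives have a fitted effect of over 20% in size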). The procedure, abridged:
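Cells: HepG2, 2,000/well, attached overnight. Compound 1 hr, 37 C/5% CO2. +m-MPI dye, +CellTiter-Glo 30 min RT. Readout: luminescence (ATP).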

Experiment [17] can be described thus: qHTS assay for small molecule disruptors of the mitochondrial membrane potential (AID 720635). Also: potency is read from the fitted curve at half-maximal effect. In short, it runs like this:
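Mitochondrial membrane potential tracked with Mito-MPS dye, red aggregates (ex 540/em 590 nm) against green monomers (ex 490/em 535 nm). Compound treatment 1 hr at 37C, dye 30 min in HepG2.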

Experiment [18] in a line: qHTS assay to test for compound auto fluorescence at 460 nm (blue) in HEK293 cells (AID 720678). Also: potency is read from the fitted curve at half-maximal effect. The procedure, abridged: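 Intrinsic compound fluorescence is recorded in live HEK293 cultures after overnight incubation at 37C, 5% CO2, using excitation 405 nm and emission 460 nm. Values are referenced to triamterene.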
The nature of experiment [19]: qHTS assay to test for compound auto fluorescence at 460 nm (blue) in HepG2 cell free culture (AID 720685). Also: potency is read from the fitted curve at half-maximal effect. In short, it runs like this: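 Compound (23 nL) or DMSO pinned into cell-free MEM with 10% FBS; blue fluorescence read at 405/460 nm excitation/emission, expressed as auto-fluorescence equivalency to triamterene.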
% is scaled to controls: 0 for no effect and ±100 for the full control effect; tags tell the direction and shape of the fitted curve or compound fluorescence and quenching.

Chain of Glucocorticoid receptor (Homo sapiens) (P04150 whole entry, looked up): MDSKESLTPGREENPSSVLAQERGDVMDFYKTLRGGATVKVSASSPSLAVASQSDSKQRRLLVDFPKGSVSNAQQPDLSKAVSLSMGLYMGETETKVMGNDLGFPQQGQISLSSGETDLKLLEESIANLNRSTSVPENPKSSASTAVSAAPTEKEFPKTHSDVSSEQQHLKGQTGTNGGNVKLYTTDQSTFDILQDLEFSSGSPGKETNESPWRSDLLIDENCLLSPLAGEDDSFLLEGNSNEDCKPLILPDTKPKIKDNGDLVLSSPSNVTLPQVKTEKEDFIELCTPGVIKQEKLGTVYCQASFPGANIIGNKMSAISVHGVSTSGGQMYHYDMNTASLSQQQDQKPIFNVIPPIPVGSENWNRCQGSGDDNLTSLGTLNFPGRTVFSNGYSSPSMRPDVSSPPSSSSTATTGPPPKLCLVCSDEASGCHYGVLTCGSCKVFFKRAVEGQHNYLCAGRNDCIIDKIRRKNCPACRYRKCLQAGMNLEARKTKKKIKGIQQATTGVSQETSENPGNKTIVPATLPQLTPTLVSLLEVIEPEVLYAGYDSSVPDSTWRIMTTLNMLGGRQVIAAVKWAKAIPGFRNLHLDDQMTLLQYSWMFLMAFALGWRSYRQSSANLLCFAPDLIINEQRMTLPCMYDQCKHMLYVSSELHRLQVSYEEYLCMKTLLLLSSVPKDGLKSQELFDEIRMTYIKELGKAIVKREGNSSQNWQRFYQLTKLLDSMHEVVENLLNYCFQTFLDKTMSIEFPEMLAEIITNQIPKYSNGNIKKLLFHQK

Consider `Cc1ccc(-c2ccccc2)cc1`, for which the Potency result in experiment [1], in experiment [2], in experiment [3], in [4], in experiment [5] and in [6] was “inactive” throughout. For the same compound, the Potency entry in experiment [7], in experiment [8], in experiment [9], in [10], in [11] and in experiment [12] was “inactive” each time. The Potency result in experiment [13], in experiment [14] and in experiment [15] was “inactive” each time.

On to `c1ccc(C(O[C@@H]2CCCN(CCc3ccc4c(c3)OCO4)C2)c2ccccc2)cc1`, for which the Potency entry in experiment [1], in experiment [2], in experiment [3], in experiment [4], in experiment [5] and in [6] was “inactive” each time. In addition, the Potency entry in experiment [7], in [8], in experiment [9], in experiment [10], in [11] and in experiment [12] was “inactive” each time. The Potency result in [13] and in [14] was “inactive” in each case.

In the case of `CC(=O)[C@H]1CC[C@H]2[C@@H]3CCC4=CC(=O)CC[C@]4(C)[C@H]3CC[C@]12C`, the Potency result in experiment [1], in experiment [3], in experiment [16], in experiment [4], in [5] and in experiment [18] was “inactive” each time. The Potency entry in experiment [6], in experiment [7], in [8], in [9], in experiment [10] and in experiment [11] was “inactive” in each case. The Potency entry in experiment [19], in experiment [12] and in experiment [13] was “inactive” in each case. Besides, in experiment [17], the Potency is 19.3 µM (active).

On to `COCCOc1cc2cc(C(=O)NC3CCN(C(C)C)CC3)n(CC(=O)Nc3ccc(Cl)cn3)c2cn1`, for which the Potency entry in experiment [1], in experiment [2], in [3], in experiment [17], in experiment [4] and in experiment [5] was “inactive” each time. For the same compound, the Potency result in [18], in experiment [6], in experiment [8], in experiment [9], in [10] and in experiment [11] was “inactive” each time. Besides, the Potency entry in experiment [12], in experiment [13], in experiment [14] and in experiment [15] was “inactive” in each case.

As for `C[C@@H](O)[C@H](N)C(=O)O`, the Potency entry in [1], in experiment [2], in experiment [3], in [17], in [4] and in experiment [5] was “inactive” throughout. In addition, the Potency result in experiment [18], in [6], in experiment [7], in experiment [8], in experiment [9] and in experiment [10] was “inactive” each time. For the same compound, the Potency result in experiment [11], in experiment [19], in [12], in experiment [13], in experiment [14] and in experiment [15] was “inactive” throughout.

Turning to `CCc1cccc(CC)c1NC(=O)CN(CC(=O)O)CC(=O)O`, the Potency entry in experiment [1], in [2], in experiment [3], in experiment [17], in experiment [14] and in experiment [15] was “inactive” in each case. Further, the fluorescence, relative to Rose Bengal in experiment [4] is 0.215% [at 18.6 µM]. The fluorescence, % of fluorescein control is -0.0501% [at 18.6 µM] in [5] and 0.0075% [at 18.6 µM] in experiment [12]. Moreover, in experiment [18], the fluorescence, % of triamterene was -0.194% [at 18.6 µM]. The fluorescence, % of fluorescent control in experiment [6] was -0.732% [at 18.6 µM]; in experiment [8], 0.0332% [at 18.6 µM]; in [10], 0.184% [at 18.6 µM]; in [19], -0.0593% [at 18.6 µM]; in experiment [13], 0.148% [at 18.6 µM]. Moreover, in experiment [7], the fluorescence, % of fluorescein was 0.0114% [at 18.6 µM]. For the same compound, the activity change in experiment [9] is 0.0655% [at 18.6 µM, stronger effect = higher value]. For the same compound, in experiment [11], the fluorescence, % of Rose Bengal is -0.249% [at 18.6 µM].

With `Cc1cc(=O)oc2cc(O)cc(O)c12`, the Potency entry in experiment [1], in experiment [2], in experiment [3], in experiment [4], in experiment [5] and in experiment [6] was “inactive” each time. Besides, the Potency entry in [7], in experiment [9], in experiment [10], in experiment [11] and in experiment [12] was “inactive” in each case. In addition, the Potency in experiment [17] is 61.3 µM (active); in experiment [18] it was 39.8 µM [fluorescent] (active); in [8] it was 39.8 µM (active); in experiment [19] it was 39.8 µM [fluorescent] (active); in [13] it was 35.5 µM [fluorescent] (active).
